For experiment [1], the target named is Lysosomal acid glucosylceramidase (Homo sapiens) (UniProt P04062). Put plainly: Glucocerebrosidase-p2 (AID 348; in the data active = potency below about 10 µM; also: potency is read from the fitted curve at half-maximal effect). The following applies: purified GBA, blue fluorogenic substrate, 40 min. Summed up:
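Compounds titrated from 0.6 nM upwards against 0.2 nM enzyme in pH 5.9 citric acid/KH2PO4, taurocholate, tween-20; blue fluorogenic substrate 80 uM, 40 min room temperature, stopped and read Ex 365/Em 440 for AC50.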

Experiment [2] is described as follows: AP1 Signaling Pathway (AID 357). Also: % is scaled to controls: 0 for no effect and ±100 for the full control effect. The note with it: ME-180 AP-1-bla reporter, EGF-induced, beta-lactamase ratio, 5 h; at 7.69 µM (top of the series) unless noted. Summed up:
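ME-180 cells with beta-lactamase reporter under AP-1 response element, stimulated with EC50 EGF; compounds tested in titration series, 5 h at 37 °C. CCF4 substrate added 2.5 h at room temperature; 460/530 nm emission ratio gave %activity and AC50.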

The target in experiment [3] is Cytochrome P450 1A2 (Homo sapiens) (UniProt P05177). Put plainly: p450-cyp1a2 (AID 410; calls by dose curve;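 also: -100% = full effect of reference inhibitor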). The following applies: recombinant CYP1A2, luciferin-ME demethylation, luminescence; series mostly up to 57 µM. Summed up:
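Human CYP1A2 (20nM) demethylated Luciferin-ME at its Km (100uM) in 100mM KPO4. After 10 min compound preincubation, NADPH regeneration ran the reaction 60 min at room temperature. Luciferin was read by luminescence, normalized to 57 uM furafylline.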

Experiment [4] in a line: NFAT Signaling Pathway (AID 444).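 Also: carbachol stimulus at about its EC50 of 1 µM final; % is scaled to controls: 0 for no effect and ±100 for the full control effect.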 The following applies: Jurkat NFAT-bla M1, carbachol, beta-lactamase ratio, 5 h; at 7.69 µM (top of the series) unless noted. Summed up: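 Jurkat cells with NFAT-driven β-lactamase reporter and co-expressed M1 receptor, stimulated with carbachol (final 1 uM, ~EC50), compound titration, 5 h at 37 °C. CCF4 loaded 1 h at RT; 460/530 nm ratio gave %activity and AC50.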

Experiment [5] in a line: Stat Signaling Pathway (AID 446).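 Also: ME-180 cervical cancer cells given 40 pM IL-6 alongside compound; SIE-controlled beta-lactamase reporter measured as 460/530 nm FRET emission ratio; % is scaled to controls: 0 for no effect and ±100 for the full control effect.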 The following applies: ME-180 SIE beta-lactamase reporter, IL-6 stimulated, 5 h; at 7.69 µM (top of the series) unless noted. Summed up: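 Screening format detects activators and inhibitors alike: ME-180 SIE-bla cells stimulated at 40 pM IL-6 for 5 hrs with compound, then dual-emission beta-lactamase read at 405 nm excitation.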
Experiment [6] deals with Glucocorticoid receptor (Homo sapiens) (UniProt P04150). Nature of the experiment: GR-EFC Redistribution (AID 451; calls by dose curve; also: potency is read from the fitted curve at half-maximal effect). The following applies: CHO-K1 GR-EFC translocation, beta-gal luminescence, 2 h. Summed up: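 CHO-K1 cells expressing nuclear EA and GR-ED fragments of b-gal; compounds titrated up to 46 uM final, 2 h at 37 C. GR nuclear translocation read as complemented b-gal luminescence after 1 h RT detection.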

Experiment [7] has as its target Mitogen-activated protein kinase 10 (Mus musculus) (UniProt Q61831). Nature of the experiment: JNK3 AlphaScreen Assay (AID 530).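 Also: kinase came from lysate of stimulated human HepG2 cells; signal reports phosphorylation of biotinylated GST-cJun 1-79 at Ser73 with 10 µM ATP; % is scaled to controls: 0 for no effect and ±100 for the full control effect.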 The following applies: JNK3 lysate, c-Jun phosphorylation; series mostly up to 57.1 µM. In outline: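 qHTS format: compounds tested as titrations against IL-1beta/TNF-alpha-activated HepG2 lysate JNK3 with biotin-GST-cJun substrate and 10 uM ATP at room temperature. Loss of anti-phospho-cJun AlphaScreen signal indicates inhibition.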

The target in experiment [8] is 3',5'-cyclic-AMP phosphodiesterase 4B (Homo sapiens) (UniProt Q07343). Put plainly: qHTS Assay for Inhibitors of PDE-IV (AID 607; active = well fitted activation curve with a large enough effect in the main read-out, with a control signal flat, not every such curve was filed as active; also: % of control where 0% means no effect). The following applies: HEK293 ACTOne CNG channel cells, membrane potential fluorescence; series mostly up to 22.9 µM. Summed up: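 The readout is membrane depolarisation from a cAMP-sensing CNG channel, detected with a potential dye at ex 535/em 590. Cells were HEK293-derived (endogenous PDE-IV) at 1000 cells/well, titrated up to 22.9 uM final.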

A short description of experiment [9]: qHTS Assay for Lipid Storage Modulators (AID 1519; calls by dose curve). The following applies: Drosophila S3 cells, BODIPY lipid droplet/cell ratio, laser cytometry, cells loaded with oleic acid; for activity change, negative = inhibition: at 57.5 µM (top of the series). Summed up: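 Cells seeded at 5,000 per well were treated with compounds over a concentration series and loaded with oleic acid (400 uM, as added). Lipid droplet fluorescence (488 nm excitation, 500-530 nm channel) was read by laser-scanning cytometry and normalized to 20 uM Triacsin C.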

Experiment [10] in a line: Primary qHTS for small molecule stabilizers of the endoplasmic reticulum resident proteome: Secreted ER Calcium Modulated Protein (SERCaMP) assay (AID 1508630; active = well fitted inhibition curve with a large enough effect; also: % is scaled to controls: 0 for no effect and ±100 for the full control effect). The following applies: SH-SY5Y GLuc-SERCaMP (Gaussia luciferase released on ER calcium loss) secretion, thapsigargin, luminescence; series mostly up to 38.4 µM. In outline:
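GLuc-SERCaMP-expressing SH-SY5Y cells, pretreated 16 h with compound, are challenged with thapsigargin to empty ER calcium stores; after 4 h, coelenterazine is added directly to the medium and luminescence is imaged.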

Setting [11] is: measured here: cell count channel max response.
The mark [12] stands for this setting: measured here: lipid channel max response.

Inconclusive results are not listed. Calls of active or inactive are those of the source. Unless noted, calls follow the shape of the dose curve; as a rule, active = well fitted curve in either direction with a large enough effect (not every such curve was filed as active); inconclusive = small, poorly fitted or top-dose-only effect, or another doubt; inactive = flat fitted curve, though single readings scatter.

Cytochrome P450 1A2 (Homo sapiens), sequence (P05177 whole entry, looked up): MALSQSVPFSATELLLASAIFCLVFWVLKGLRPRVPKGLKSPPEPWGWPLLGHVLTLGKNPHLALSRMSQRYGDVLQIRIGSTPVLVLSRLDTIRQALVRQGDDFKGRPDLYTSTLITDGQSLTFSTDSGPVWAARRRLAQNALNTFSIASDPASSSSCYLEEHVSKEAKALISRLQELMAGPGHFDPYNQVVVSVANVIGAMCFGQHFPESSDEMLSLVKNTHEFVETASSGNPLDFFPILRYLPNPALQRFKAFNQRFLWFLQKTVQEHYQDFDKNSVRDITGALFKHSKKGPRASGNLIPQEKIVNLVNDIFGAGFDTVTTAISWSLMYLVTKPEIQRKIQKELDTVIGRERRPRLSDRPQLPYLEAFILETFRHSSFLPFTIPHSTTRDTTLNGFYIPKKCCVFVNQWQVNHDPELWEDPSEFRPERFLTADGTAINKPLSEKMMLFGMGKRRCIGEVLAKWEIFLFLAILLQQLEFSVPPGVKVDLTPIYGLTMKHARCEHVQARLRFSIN
3',5'-cyclic-AMP phosphodiesterase 4B (Homo sapiens), sequence (Q07343 whole entry, looked up): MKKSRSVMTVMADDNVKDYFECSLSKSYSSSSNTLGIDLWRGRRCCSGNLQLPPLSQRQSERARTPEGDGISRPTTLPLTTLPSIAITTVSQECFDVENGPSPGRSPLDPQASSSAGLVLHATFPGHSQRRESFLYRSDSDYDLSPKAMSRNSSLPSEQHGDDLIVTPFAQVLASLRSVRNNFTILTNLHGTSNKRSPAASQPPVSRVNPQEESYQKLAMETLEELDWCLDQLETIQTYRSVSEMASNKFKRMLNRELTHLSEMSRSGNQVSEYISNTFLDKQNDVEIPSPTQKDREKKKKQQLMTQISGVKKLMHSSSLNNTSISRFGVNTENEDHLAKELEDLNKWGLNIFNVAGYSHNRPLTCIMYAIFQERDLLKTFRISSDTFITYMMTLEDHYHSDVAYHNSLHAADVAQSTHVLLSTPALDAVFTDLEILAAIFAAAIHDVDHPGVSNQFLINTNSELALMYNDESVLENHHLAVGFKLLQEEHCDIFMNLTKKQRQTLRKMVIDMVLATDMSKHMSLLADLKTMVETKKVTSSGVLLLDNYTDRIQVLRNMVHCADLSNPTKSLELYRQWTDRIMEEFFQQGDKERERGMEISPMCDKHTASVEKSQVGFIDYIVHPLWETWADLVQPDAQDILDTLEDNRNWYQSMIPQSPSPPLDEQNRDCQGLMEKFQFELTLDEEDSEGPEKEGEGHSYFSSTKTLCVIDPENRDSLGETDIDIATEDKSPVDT
Glucocorticoid receptor (Homo sapiens), sequence (P04150 whole entry, looked up, the tested form may be a part): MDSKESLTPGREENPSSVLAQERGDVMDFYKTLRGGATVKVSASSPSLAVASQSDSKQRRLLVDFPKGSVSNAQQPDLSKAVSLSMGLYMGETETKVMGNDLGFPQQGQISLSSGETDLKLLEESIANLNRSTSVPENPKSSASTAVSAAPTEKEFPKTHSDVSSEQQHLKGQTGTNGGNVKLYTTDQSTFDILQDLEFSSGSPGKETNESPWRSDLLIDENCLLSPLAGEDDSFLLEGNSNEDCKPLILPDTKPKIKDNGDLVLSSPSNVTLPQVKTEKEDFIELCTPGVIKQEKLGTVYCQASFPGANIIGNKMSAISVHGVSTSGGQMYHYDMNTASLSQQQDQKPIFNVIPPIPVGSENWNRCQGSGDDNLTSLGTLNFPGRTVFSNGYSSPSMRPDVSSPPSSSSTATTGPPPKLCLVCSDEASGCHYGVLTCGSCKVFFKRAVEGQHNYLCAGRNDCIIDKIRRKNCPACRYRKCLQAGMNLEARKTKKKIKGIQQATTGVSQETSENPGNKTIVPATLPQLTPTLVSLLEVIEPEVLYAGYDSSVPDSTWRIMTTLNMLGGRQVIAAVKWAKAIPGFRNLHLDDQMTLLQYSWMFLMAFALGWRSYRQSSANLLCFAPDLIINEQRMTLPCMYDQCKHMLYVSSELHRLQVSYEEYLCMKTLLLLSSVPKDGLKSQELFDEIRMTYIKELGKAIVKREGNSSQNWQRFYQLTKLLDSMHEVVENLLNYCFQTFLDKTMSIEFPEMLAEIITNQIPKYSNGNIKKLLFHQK
Lysosomal acid glucosylceramidase (Homo sapiens), sequence (P04062 whole entry, looked up): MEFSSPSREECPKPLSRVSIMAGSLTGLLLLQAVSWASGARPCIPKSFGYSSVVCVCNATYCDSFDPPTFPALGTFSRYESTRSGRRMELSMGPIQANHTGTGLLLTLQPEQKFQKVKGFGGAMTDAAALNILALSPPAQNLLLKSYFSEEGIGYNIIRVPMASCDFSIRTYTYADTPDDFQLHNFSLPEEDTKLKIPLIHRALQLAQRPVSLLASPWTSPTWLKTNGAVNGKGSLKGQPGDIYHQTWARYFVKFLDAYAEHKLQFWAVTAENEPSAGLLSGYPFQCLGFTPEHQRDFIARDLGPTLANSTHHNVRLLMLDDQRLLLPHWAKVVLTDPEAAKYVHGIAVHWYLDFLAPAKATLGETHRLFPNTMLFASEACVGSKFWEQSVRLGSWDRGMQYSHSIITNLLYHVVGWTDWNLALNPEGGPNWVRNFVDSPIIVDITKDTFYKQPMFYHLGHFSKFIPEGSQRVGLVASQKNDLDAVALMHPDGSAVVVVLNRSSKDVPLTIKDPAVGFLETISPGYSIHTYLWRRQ

With `FC(F)(F)c1cc(CN2CC3(CCNCC3)C2)cc(C(F)(F)F)c1`, the Potency is > 11.4 µM (inactive) in experiment [1] and > 46 µM (inactive) in experiment [6]. Also, the activity change, negative = inhibition in experiment [2] was -6.77% (inactive); in experiment [4] it was 10.6% (inactive); in experiment [9], -2.16% (inactive). The Potency entry in experiment [3], in experiment [8] and in [10] was “inactive” throughout. Also, in [5], the activity, negative = inhibition was 3.31% (inactive). For the same compound, the result in experiment [7] was inactive. Also, the max response in experiment [9] (setting [11]) was -18%; in experiment [9] (setting [12]), -13.5%.

Turning to `COc1ccc(NC(=O)N2CC3(CCN(C(=O)c4cccn4C)CC3)C2)cc1`, the Potency in [1] was > 11.4 µM (inactive); in experiment [6], > 46 µM (inactive). In addition, the activity change, negative = inhibition was -10.5% (inactive) in experiment [2], 14.9% (inactive) in experiment [4] and 6.73% (inactive) in experiment [9]. Moreover, the Potency result in experiment [3], in [8] and in [10] was “inactive” in each case. In addition, in experiment [5], the activity, negative = inhibition was -11.3% (inactive). Besides, the outcome in [7] was inactive. Further, the figures for the max response in [9] (setting [11]) and in [9] (setting [12]) were 8.75% and 21.6%, respectively.

`O=C(Nc1ccccc1)N1CCC2(CC1)CCN(C(=O)c1cnccn1)CC2`: the Potency in [1] is > 11.4 µM (inactive); in [6], > 46 µM (inactive). The figures for the activity change, negative = inhibition in experiment [2], in experiment [4] and in experiment [9] were -8.59% (inactive), 11.9% (inactive) and 6.14% (inactive), respectively. The Potency result in experiment [3], in experiment [8] and in experiment [10] was “inactive” each time. The activity, negative = inhibition in [5] is 2.97% (inactive). Moreover, the outcome in experiment [7] was inactive. For the same compound, the results for the max response in [9] (setting [11]) and in experiment [9] (setting [12]) were 7.98% and 21.7%, respectively.

Regarding `CN1CCCC2(CCN(C(=O)c3cccn3C)CC2)C1`, the Potency in [1] was > 11.4 µM (inactive); in experiment [6] it was > 46 µM (inactive). In addition, the values for the activity change, negative = inhibition in [2], in [4] and in experiment [9] were -4.17% (inactive), -4.14% (inactive) and 1.86% (inactive), respectively. Moreover, the Potency result in experiment [3], in [8] and in experiment [10] was “inactive” each time. Besides, the activity, negative = inhibition in experiment [5] was 7.29% (inactive). Besides, the compound was called inactive in experiment [7]. In addition, the max response is 11.8% in [9] (setting [11]) and 16.9% in experiment [9] (setting [12]).

As for `CC(C)NC(=O)N1CC2(CCN(C(=O)c3ccco3)CC2)C1`, the Potency was > 11.4 µM (inactive) in experiment [1] and > 46 µM (inactive) in experiment [6]. The activity change, negative = inhibition in experiment [2] is -14.7% (inactive); in [4], 16.4% (inactive); in experiment [9], -0.739% (inactive). The Potency result in [3], in experiment [8] and in [10] was “inactive” each time. For the same compound, the activity, negative = inhibition in [5] is -2.76% (inactive). Further, the result in experiment [7] was inactive. Besides, the max response was -15.7% in experiment [9] (setting [11]) and -15.1% in experiment [9] (setting [12]).

On to `CS(=O)(=O)N1CCC2(CCN(C(=O)Nc3cccc(C#N)c3)CC2)CC1`, for which the Potency in experiment [1] was > 11.4 µM (inactive); in experiment [6], > 46 µM (inactive). The activity change, negative = inhibition is 2.04% (inactive) in experiment [2], 16.4% (inactive) in experiment [4] and 2.84% (inactive) in [9]. Also, the Potency result in experiment [3], in experiment [8] and in [10] was “inactive” in each case. Besides, in experiment [5], the activity, negative = inhibition is -21% (inactive). Also, in [7], the call was inactive. For the same compound, the max response in [9] (setting [11]) is -15.9%; in experiment [9] (setting [12]), -10.5%.

Consider `Cc1noc(C)c1C(=O)N1CCC2(CC1)CN(c1ccccc1)C2`, for which the Potency in experiment [1] was > 11.4 µM (inactive); in experiment [6], > 46 µM (inactive). Also, the activity change, negative = inhibition is -19.3% (inactive) in experiment [2], 3.6% (inactive) in [4] and 4.6% (inactive) in experiment [9]. The Potency result in experiment [3], in experiment [8] and in [10] was “inactive” in each case. For the same compound, in [5], the activity, negative = inhibition is -19% (inactive). Moreover, the compound was called inactive in [7]. Further, the max response in experiment [9] (setting [11]) was -4.97%; in experiment [9] (setting [12]) it was 1.75%.

Values taken from PubChem BioAssay (NCATS).
